Many of the other results were omitted from the sample, so hits are more common in it than they were.
RmlCD inh 1536: inhibitors of Mycobacterium tuberculosis RmlC and RmlD coupled enzymes; P9WH09+P9WH11; RmlC+RmlD coupled enzyme assay, percent inhibition; primary screen in compound mixtures; inhibition, % at 3.6 µM; 0.03% of 160,000 active; in the data active means inhibition mostly above about 34%, no sharp cut-off
* marks the source's active call; other numbers are inactive results.

SMILES	RmlCD inh 1536
Cc1nn(Cc2ccc(Cl)cc2)c(C)c1NC(=O)C(c1ccccc1)c1ccccc1	8
NNC(=O)c1ccc(N2CCCCCC2)c([N+](=O)[O-])c1	-6
Cc1nc(-c2ccccc2Cl)sc1C(=O)/C=C/N(C)C	16
COc1ccc(-c2cc3nc4ccccc4n3c(N)c2C#N)cc1	-10
COc1ccc(CNC(=O)C2CCCN2S(=O)(=O)c2ccc(F)cc2)cc1 (centres undefined)	14
CNC(=O)c1cc(C)c(-c2ccccc2)s1	-4
Cc1cccn2c(=O)c3cc(C(=O)NC(C)C)c(=N)n(Cc4ccncc4)c3nc12	6
CCCn1c2c(c(O)c(C(=O)Nc3nc4ccccc4s3)c1=O)CCCC2	1
COc1ccc2oc(=O)c(-c3ccccc3C(=O)N3CCOCC3)cc2c1	-11
COC(=O)/C(=C/Nc1cccc2ccccc12)[N+](=O)[O-]	100*
CC[C@@H](NS(=O)(=O)c1ccc(C)cc1)C(=O)Oc1ccc2c3c(c(=O)oc2c1)CCC3	46*
Cc1cc(C)n(C(=O)/C=C/c2cccs2)n1	8
CCCn1cnc2c(c1=O)c1nc3ccccc3nc1n2CCC1=CCCCC1	-10
C[C@@H]1CN(c2c(F)c(N)c3c(=O)c(C(=O)O)cn(C4CC4)c3c2F)C[C@H](C)N1	-6
CCOC(=O)c1c(NC(=S)NC(=O)c2ccc(Cn3cc(Cl)cn3)o2)sc2c1CCCCC2	-3
Cc1ccc([N+](=O)[O-])c(C(=O)N/N=C/c2cccs2)c1	39
CNC(=O)COC(=O)c1cc(-c2ccco2)nc2ccccc12	37*
CCOC(=O)c1c(O)cc(C)[nH]c1=O	-7
O=C(O)c1cn(Cc2ccccn2)c(=O)c2ccccc12	-13
CC(=O)Nc1sc(N/N=C/c2ccc(N(C)C)cc2)nc1-c1ccc(C)cc1	64*
Cc1nc2ccccc2c(=O)n1NC(=O)c1c(O)c2c(n(CC(C)C)c1=O)CCCC2	44
O=C1c2ccccc2C(=O)N1CCc1c[nH]c2ccc(O)cc12	-10
CCc1ccc(NC(=O)COC(=O)c2ccc(Cl)c(S(=O)(=O)N3CCCCCC3)c2)cc1	-9
